In the supplement of paper PMC3414501:
Counter-ions that a name gives are not always drawn.

system: S. cerevisiae NKY1551 his4x/his4B, sporulating; assay: HIS4 meiotic recombination assay sensitivity score (z-score vs DMSO controls); higher = stronger inhibition of sporulation/recombination, active = hit call of the paper
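Also: active if sensitivity score above 5.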

Structure (SMILES)	HIS4 meiotic recombination assay sensitivity score
CN(CCOc1ccc(CC2SC(=O)NC2=O)cc1)c1ccccn1 (stereo not given) [Rosiglitazone maleate] (stock concentration (mM, diluted 1:100): 7.6)	0.95 (inactive)
COCC1=C(C(=O)OC(C)OC(=O)OC(C)C)N2C(=O)[C@@H](NC(=O)/C(=N\OC)c3csc(N)n3)[C@H]2SC1 (stereo not given in full) [Cefpodoxime proxetil] (stock concentration (mM, diluted 1:100): 7.7)	-1.5 (inactive)
CCOC(=O)[C@H](CCc1ccccc1)N[C@H]1CCc2ccccc2N(CC(=O)O)C1=O [Benazepril hydrochloride] (stock concentration (mM, diluted 1:100): 9.2)	0.2 (inactive)
CNNCc1ccc(C(=O)NC(C)C)cc1 [Procarbazine hydrochloride] (stock concentration (mM, diluted 1:100): 8.6)	-1.19 (inactive)
CC(C)[C@H](N)C(=O)OCCOCn1cnc2c(=O)nc(N)[nH]c21 [Valaciclovir hydrochloride] (stock concentration (mM, diluted 1:100): 9)	0.04 (inactive)
O=C(O[C@@H]1Cc2c(O)cc(O)cc2O[C@@H]1c1cc(O)c(O)c(O)c1)c1cc(O)c(O)c(O)c1 [Epigallocatechin gallate] (stock concentration (mM, diluted 1:100): 10)	0.29 (inactive)
CN(C)CCCSc1ccccc1NC(=O)/C=C/c1ccccc1 [Cinanserin] (stock concentration (mM, diluted 1:100): 10)	7.73 (active)
C=CC1=C(C(=O)O)N2C(=O)[C@@H](NC(=O)/C(=N\O)c3csc(N)n3)[C@H]2SC1 [Cefdinir] (stock concentration (mM, diluted 1:100): 10)	0 (inactive)
NC1CCN(c2cccc(Cl)n2)CC1 (stock concentration (mM, diluted 1:100): 10)	2.37 (inactive)
CN(Cc1cnc2nc(N)nc(N)c2n1)c1ccc(C(=O)N[C@@H](CCC(=O)O)C(=O)O)cc1 [Methotrexate] (stock concentration (mM, diluted 1:100): 14.6)	0.19 (inactive)
CC(=O)OCC(CCn1cnc2cnc(N)nc21)COC(C)=O [Famciclovir] (stock concentration (mM, diluted 1:100): 10)	-0.43 (inactive)
CN(C)CCC(c1ccc(Cl)cc1)c1ccccn1 (stereo not given) [Chlorpheniramine] (stock concentration (mM, diluted 1:100): 10)	5.73 (active)
CC(C)c1ccc2c(c1)c(SC(C)(C)C)c(CC(C)(C)C(=O)O)n2Cc1ccc(Cl)cc1 [Tocris-1311] (stock concentration (mM, diluted 1:100): 10)	-0.42 (inactive)
CSc1nc2cc(Cl)c(Oc3cccc(Cl)c3Cl)cc2[nH]1 [Triclabendazole] (stock concentration (mM, diluted 1:100): 10)	-1.98 (inactive)
O=C1c2c(O)cc(O)cc2OC(c2ccc(O)c(O)c2)C1O (stereo not given) [Taxifolin] (stock concentration (mM, diluted 1:100): 10)	-0.97 (inactive)
CCN(CC)CC(=O)Nc1c(C)cccc1C [Lidocaine] (stock concentration (mM, diluted 1:100): 9.6)	-2.75 (inactive)
CC(=O)SCC(Cc1ccccc1)C(=O)NCC(=O)OCc1ccccc1 (stereo not given) [Acetorphan] (stock concentration (mM, diluted 1:100): 10)	1.65 (inactive)
O=c1n(CCCN2CCN(c3cccc(Cl)c3)CC2)nc2ccccn12 [Trazodone hydrochloride] (stock concentration (mM, diluted 1:100): 10)	-0.45 (inactive)
CC(N/C(=N\C#N)Nc1ccncc1)C(C)(C)C (stereo not given) [Pinacidil monohydrate] (stock concentration (mM, diluted 1:100): 10)	-1.38 (inactive)
C=CC1=C(C(=O)O)N2C(=O)[C@@H](NC(=O)/C(=N\OCC(=O)O)c3csc(N)n3)[C@H]2SC1 [Cefixime trihydrate] (stock concentration (mM, diluted 1:100): 10)	-3.32 (inactive)
